This is an account of results in PubChem BioAssay (NCI).

This is part of a sample that, as a whole, favours compounds with a hit. Of some 83,000 tested, about 20% had one in any assay.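 Plates (96-well) were seeded with cells, treated with compound at one concentration, and incubated for 48 hours before percent growth was determined.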 Unmarked numbers belong to inactive results. The source made the active and inactive calls. How the source made its calls: active means growth percent below 10; inactive means the rest.

In this assay the test system is UACC-257 melanoma. Briefly: NCI-60 one-dose screen, 48 h (100 = growth as untreated, 0 = no growth, -100 = all killed). The following applies: 10 µM unless noted.
On to `CCSc1nc(NC)c2cc(-c3ccc(C(F)(F)F)cc3)ccc2n1`, for which the growth is 106%.
Take `Cc1nc(-c2ccccc2)cc2c(O)c(C(=O)NN)[nH]c(=O)c12`: the growth was 118%.
As to `Cc1ccc(S(=O)(=O)N2CCCC2CO)cc1` (centres undefined), the growth was 107%.
Take `CCOC(=O)c1cc(-c2ccc([N+](=O)[O-])cc2)n(-c2ccc(C(=O)O)c(O)c2)c1C`: the growth is 46.2%.
`COc1cc(CNS(=O)(=O)c2ccc(C)cc2)ccc1OCc1cn(-c2ccc(Br)cc2)nn1`: the growth is 110%.
In the case of `O=C(/C=C/c1ccccc1)c1cccc(OCCCOc2cccc(C(=O)/C=C/c3ccccc3)c2)c1`, the growth is 96.4%.
For `C=CCc1c(O)c(C(=O)/C=C/c2ccc(Cl)cc2)c(OC)c2ccoc12` the value was 39.4%; for `COc1ccc(-c2nc3c(c(-c4ccccc4)nn3-c3ccccc3)c(-c3ccc(N4CCOCC4)cc3)c2C#N)cc1`, 101%.
In the case of `O=C1/C(=C/c2ccc(Cl)cc2)COc2ccc(O)c(O)c21`, the growth is 10.1%.
With `CN(C)c1ccc(Nc2cc(-c3cccc(OC(F)(F)F)c3)nc3ccc(N4CCCC4)cc23)cc1`, the growth is 14.1%.
For `O=C(c1ccc(-c2nc(CSc3nc4ccccc4s3)no2)cc1)N1CCSCC1` the value was 35.7%.
The same measure for `N=C(N)c1ccc(-c2ccc(-c3ccc(Cl)cc3)s2)nc1`: 82.3%; for `COC(=O)c1c2c(c(C)[n+]([O-])c1C)C(=O)C=C(NCc1ccc(OC)cc1)C2=O`: -77% (active).
As for `O=C1/C(=C/c2ccc(Cl)cc2)COc2ccc(O)cc21`, the growth is 104%.
